Values without a mark were called inactive. For some of these results: Potency and affinity values are given separately. Activity calls are given as the source filed them. Unless noted, no rule for the calls is given here.
Columns and labels:
[1] = antimalarial activity against Dd2 strain (AID 2302;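 active = growth inhibition above 50% at the single 2 µM test dose, taken to imply half-maximal potency below 2 µM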;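 also: 0% = DMSO untreated growth and 100% = chloroquine plus artemisinin killed control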); conditions: P. falciparum Dd2 in RBCs, LDH growth readout, 72 h; at 2 µM; hits give high values
[2] = human hepatoma cell viability loss – ATP luminescence, cytotoxicity control for P. falciparum antimalarial project, primary screen (AID 2303;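 active = inhibition above 50%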;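 also: 0% = DMSO wells and 100% = digitonin-killed cells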); conditions: HepG2 viability, 24-48 h, at 10 µM, hits give high values
[3] = target: L-lactate dehydrogenase (Plasmodium falciparum (isolate CDC / Honduras)) (UniProt Q27743); test: PfLDH activity inhibition – cell lysate, 3D7 strain, counter-screen for P. falciparum growth inhibition project (AID 2304);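 also: 0% = vehicle and 100% = reference inhibitor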; conditions: P. falciparum 3D7 crude extract, LDH APAD/NBT absorbance; at 2 µM; hits give high values
[4] = inhibition of 3D7 malaria parasite growth – strain 3D7 (AID 2306);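 also: 0% = DMSO wells and 100% = chloroquine plus artemisinin control wells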; conditions: P. falciparum 3D7 erythrocytic growth, LDH absorbance, 72 h; at 2 µM; hits give high values
[5] = target: Calcium-dependent protein kinase 1 (Plasmodium falciparum (isolate 3D7)) (UniProt P62344); test: PfCDPK1 kinase inhibitors, biochemical, TCAMS library (AID 1159585; cut-off not given, nearly all actives have IC50 up to about 0.98 µM;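 also: inhibitors leave more ATP so luminescence rises with inhibition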); conditions: recombinant PfCDPK1, Kinase-Glo ATP depletion luminescence
[6] = target: Protein kinase 7 (PK7), Plasmodium falciparum 3D7 (PF3D7_0213400) (UniProt Q7YTF7); test: inhibition of Plasmodium PK7 catalytic activity – biochemical, TCAMS antimalarial set, Kinase-Glo luminescence (AID 1159587); conditions: recombinant PfPK7, Kinase-Glo ATP depletion luminescence
[7] = target: Calcium-dependent protein kinase 4 (Plasmodium falciparum (isolate 3D7)) (UniProt Q8IBS5); test: PfCDPK4 kinase inhibitors, biochemical, TCAMS library (AID 1159588; cut-off not given, nearly all actives have IC50 up to about 0.91 µM); conditions: recombinant PfCDPK4, Kinase-Glo ATP depletion luminescence
[8] = target: Plasmodium falciparum protein kinase 6 (PK6, PF3D7_1337100) (UniProt Q8IDW1); test: PfPK6 kinase inhibitors, biochemical, TCAMS library (AID 1159586); conditions: recombinant PfPK6, Kinase-Glo ATP depletion luminescence
Plasmodium falciparum protein kinase 6 (PK6, PF3D7_1337100), sequence (Q8IDW1 1-305): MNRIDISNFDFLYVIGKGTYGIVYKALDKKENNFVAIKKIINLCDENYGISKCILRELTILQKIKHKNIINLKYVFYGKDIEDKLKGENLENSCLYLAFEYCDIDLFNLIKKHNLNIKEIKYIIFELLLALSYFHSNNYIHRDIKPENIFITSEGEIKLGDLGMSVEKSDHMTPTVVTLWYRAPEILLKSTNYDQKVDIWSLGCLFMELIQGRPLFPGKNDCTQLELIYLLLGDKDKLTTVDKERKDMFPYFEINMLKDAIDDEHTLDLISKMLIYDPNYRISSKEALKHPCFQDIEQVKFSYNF

Calcium-dependent protein kinase 1 (Plasmodium falciparum (isolate 3D7)), sequence (P62344 whole entry, looked up): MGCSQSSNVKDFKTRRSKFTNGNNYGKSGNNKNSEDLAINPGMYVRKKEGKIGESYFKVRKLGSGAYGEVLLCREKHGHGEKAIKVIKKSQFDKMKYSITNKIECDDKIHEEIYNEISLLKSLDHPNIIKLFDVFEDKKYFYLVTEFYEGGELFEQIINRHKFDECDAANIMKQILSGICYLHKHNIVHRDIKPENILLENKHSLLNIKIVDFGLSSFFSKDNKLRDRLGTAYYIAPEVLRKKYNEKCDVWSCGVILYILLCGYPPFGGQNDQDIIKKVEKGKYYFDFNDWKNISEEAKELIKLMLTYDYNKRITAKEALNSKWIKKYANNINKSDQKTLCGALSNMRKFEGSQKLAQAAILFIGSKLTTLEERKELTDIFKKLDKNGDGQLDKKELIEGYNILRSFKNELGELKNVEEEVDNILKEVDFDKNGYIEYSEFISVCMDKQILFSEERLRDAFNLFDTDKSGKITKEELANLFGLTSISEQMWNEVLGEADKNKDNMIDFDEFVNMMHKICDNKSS
Protein kinase 7 (PK7), Plasmodium falciparum 3D7 (PF3D7_0213400), sequence (Q7YTF7 1-343): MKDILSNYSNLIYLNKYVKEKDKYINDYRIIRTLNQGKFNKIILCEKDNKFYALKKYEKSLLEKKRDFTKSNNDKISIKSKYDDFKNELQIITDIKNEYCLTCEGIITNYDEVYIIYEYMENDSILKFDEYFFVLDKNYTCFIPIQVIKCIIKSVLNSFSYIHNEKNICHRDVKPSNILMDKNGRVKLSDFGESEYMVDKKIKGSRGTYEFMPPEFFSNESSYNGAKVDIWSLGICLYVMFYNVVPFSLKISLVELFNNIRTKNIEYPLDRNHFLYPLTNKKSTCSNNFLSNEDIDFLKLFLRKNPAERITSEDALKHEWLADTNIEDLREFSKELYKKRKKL
L-lactate dehydrogenase (Plasmodium falciparum (isolate CDC / Honduras)), sequence (Q27743 whole entry, looked up): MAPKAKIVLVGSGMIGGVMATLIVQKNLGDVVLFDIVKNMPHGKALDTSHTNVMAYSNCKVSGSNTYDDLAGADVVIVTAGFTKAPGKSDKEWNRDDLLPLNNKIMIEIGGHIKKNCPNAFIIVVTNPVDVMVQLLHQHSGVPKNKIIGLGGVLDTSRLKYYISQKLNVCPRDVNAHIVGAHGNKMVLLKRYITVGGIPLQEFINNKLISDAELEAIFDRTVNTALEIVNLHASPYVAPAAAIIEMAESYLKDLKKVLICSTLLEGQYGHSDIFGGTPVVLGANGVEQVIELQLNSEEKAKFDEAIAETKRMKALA
Calcium-dependent protein kinase 4 (Plasmodium falciparum (isolate 3D7)), sequence (Q8IBS5 whole entry, looked up): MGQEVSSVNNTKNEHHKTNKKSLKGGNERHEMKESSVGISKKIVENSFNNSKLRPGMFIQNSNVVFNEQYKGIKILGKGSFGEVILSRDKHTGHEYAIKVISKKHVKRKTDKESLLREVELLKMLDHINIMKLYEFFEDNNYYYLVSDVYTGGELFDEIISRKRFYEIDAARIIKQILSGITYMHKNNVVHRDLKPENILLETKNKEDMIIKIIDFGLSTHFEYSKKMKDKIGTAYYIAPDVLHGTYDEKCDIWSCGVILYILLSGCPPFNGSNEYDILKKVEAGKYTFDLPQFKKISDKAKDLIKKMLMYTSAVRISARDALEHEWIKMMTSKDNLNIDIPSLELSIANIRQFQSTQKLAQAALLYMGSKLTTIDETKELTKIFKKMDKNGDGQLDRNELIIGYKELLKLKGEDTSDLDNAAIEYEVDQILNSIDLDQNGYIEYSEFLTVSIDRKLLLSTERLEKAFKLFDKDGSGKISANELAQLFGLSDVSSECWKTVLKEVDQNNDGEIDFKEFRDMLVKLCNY

Compound | growth inhibition [1] | inhibition [2] | inhibition [3] [%] | growth inhibition [4] | outcome [5] | outcome [6] | outcome [7] | outcome [8]
CC(=O)Nc1ccc(Nc2ncc([N+](=O)[O-])c(Nc3ccccc3C(N)=O)n2)cc1 | 97% (active) | 42% | 2 | 98% (active) | inactive | inactive | inactive | 
CS(=O)(=O)Cc1cccc(Nc2ncc(Cl)c(Nc3cccnc3C(N)=O)n2)c1 | 97% (active) | 56% (active) | -3 | 96% (active) | inactive | inactive | inactive | 
CCNC(=O)Nc1ccc(-c2cnc(N)c(-c3nc4ccc(OC)cc4[nH]3)c2)cc1 | 43% | 51% (active) | 1 | 100% (active) |  | inactive | inactive | inactive
Oc1cccc(Nc2ccnc3cc(-c4ccncc4)ccc23)c1 | 99% (active) | 8% | 1 | 101% (active) |  | inactive | inactive | inactive
COc1c(CN2CCCC2)cccc1-c1cc2c(-c3ccc(C(=O)O)c(C(C)C)c3)ccnc2[nH]1 | 98% (active) | 56% (active) | -1 | 99% (active) | inactive | inactive | inactive | 
Cc1ccc(Nc2nc3cc(Nc4ccnc(Nc5cccc(CS(C)(=O)=O)c5)n4)ccc3o2)cc1 | 81% (active) | 55% (active) | 4 | 101% (active) | inactive | inactive | inactive | 
CN1CCC(NC(=O)c2cccc(Nc3cc(Nc4cccc(Br)c4)ncn3)c2)CC1 | 6% | 25% | 1 | 94% (active) | inactive | inactive | inactive | 
C#CCNC(=O)c1ccc(-c2ccnc(Nc3cccc(CCCN4CCOCC4)c3)n2)s1 | 45% | 54% (active) | -4 | 82% (active) | inactive | inactive | inactive | 
N=C(N)c1ccc(Nc2nc(Nc3ccc(-c4ccccc4)cc3)ncc2[N+](=O)[O-])cc1 | 35% | 11% | -3 | 99% (active) | inactive | inactive | inactive | 
C(=N\Nc1nccc2sc(-c3ccccc3)cc12)/c1cccnc1 | 10% | -9% | 8 | 97% (active) | inactive | inactive | inactive | 
CN(c1ccc2c(c1)nc(NCc1ccc(F)cc1)n2C)c1ccnc(Nc2ccc(CS(C)(=O)=O)cc2)n1 | 79% (active) | 48% | 7 | 97% (active) | inactive | inactive | inactive | 
Oc1cc(-c2nc(C3(CNCc4ccc(Cl)cc4)CCCCC3)[nH]c2-c2ccncc2)ccc1Cl | 99% (active) | 35% | 2 | 100% (active) |  | inactive | inactive | inactive
CCN(CC)CCNc1nccc(N(C)c2ccc(NC(=O)Nc3cc(C(F)(F)F)ccc3F)cc2)n1 | 25% | 74% (active) | 1 | 97% (active) | inactive | inactive | inactive | 
Cc1ccc(S(=O)(=O)Nc2ccc(Nc3nccc(Nc4cccc5[nH]ncc45)n3)cc2)cc1 | 5% | 57% (active) | 6 | 90% (active) | inactive | inactive | inactive | 
CCNC(=O)Nc1ccc(N(C)c2ccnc(Nc3ccc(CS(C)(=O)=O)cc3)n2)cc1 | 99% (active) | -5% | 2 | 101% (active) | inactive | inactive | inactive | 
O=C(O)c1cccnc1Sc1ccc(Cl)cc1 | 4% | 5% | 3 | 100% (active) | inactive | inactive | inactive | 
CC(C)(CNCc1ccc(F)c(F)c1)c1nc(-c2ccc(Cl)c(O)c2)c(-c2ccnc(N)n2)[nH]1 | 79% (active) | 41% | -4 | 99% (active) |  | inactive | inactive | inactive
CN(c1ccc(NC(=O)Nc2cc(C(C)(C)C)on2)cc1)c1ccnc(NCCN2CCOCC2)n1 | 18% | 51% (active) | -5 | 95% (active) | inactive | inactive | inactive | 
N=C(N)c1ccc(Nc2nccc(Nc3nc(-c4ccccc4)cs3)n2)cc1 | 75% (active) | 13% | -8 | 96% (active) | inactive | inactive | inactive | 
Cc1cccc2[nH]c(-c3cc(-c4cn[nH]c4)cnc3N)nc12 | 93% (active) | 37% | 0 | 101% (active) |  | inactive | inactive | inactive
COCCNCc1cccc(-c2ccc3c(Nc4ccc(Oc5cccnc5)cc4)ccnc3c2)c1 | 99% (active) | 58% (active) | -5 | 100% (active) |  | inactive | inactive | inactive
Cn1nc(-c2ccc(NC(=O)Nc3ccc4ccccc4c3)c(F)c2)c2cnc(NCCN3CCOCC3)nc21 | 3% | 62% (active) | 1 | 93% (active) | inactive | inactive | inactive | 

Compound | growth inhibition [1] | inhibition [2] | inhibition [3] [%] | growth inhibition [4] | outcome [5] | outcome [6] | outcome [7] | outcome [8]
Nc1ncc(-c2cccc(F)c2)cc1-c1nc2ccc(F)cc2[nH]1 | 88% (active) | 54% (active) | -3 | 100% (active) | inactive | inactive | inactive | 
COc1cccc(-n2ncc3c(N/N=C/c4ccc(CN(C)CCN(C)C)cc4)ncnc32)c1 | 91% (active) | 29% | -2 | 100% (active) | inactive | inactive | inactive | 
CN(C)CC(O)COc1ccc(Nc2ncc([N+](=O)[O-])c(Nc3ccccc3O)n2)cc1 (stereo unspecified) | 20% | 47% | -4 | 100% (active) | inactive | inactive | inactive | 
CCN(CC)CCCNc1nccc(N(C)c2ccc(NC(=O)Nc3cc(C(F)(F)F)ccc3F)cc2)n1 | 19% | 96% (active) | -6 | 94% (active) | inactive | inactive | inactive | 
COc1c(CN2CCOCC2)cccc1-c1cc2c(-c3ccc(C(=O)O)c(C(C)C)c3)ccnc2[nH]1 | 90% (active) | 44% | -3 | 98% (active) | inactive | inactive | inactive | 
CC(C)(CNC(=O)C1CCN(CCOCc2ccccc2)CC1)c1nc(-c2ccc(Cl)c(O)c2)c(-c2ccncc2)[nH]1 | 18% | 11% | -14 | 101% (active) |  | inactive | inactive | inactive
CN(C)CCNCc1ccc(-c2ccc3c(Nc4ccc(Oc5ccccc5)cc4)ccnc3c2)o1 | 99% (active) | 19% | 2 | 100% (active) |  | inactive | inactive | inactive
COc1cc2nccc(Nc3ccc(Oc4ccccc4)cc3)c2cc1OC | 99% (active) | 13% | -1 | 102% (active) |  | inactive | inactive | inactive
O=C(NCCN1CCC(c2ccncc2)CC1)c1ccc(Nc2nccc(Nc3ccc(Oc4ccccc4)cc3)n2)cc1 | 90% (active) | 17% | 1 | 102% (active) |  | inactive | inactive | inactive
CS(=O)(=O)Cc1ccc(Nc2nccc(-c3c(-c4cccc(NC(=O)c5c(F)cccc5F)c4)nn4ncccc34)n2)cc1 | 93% (active) | 86% (active) | 1 | 97% (active) |  | inactive | inactive | inactive
Cc1ccc(Nc2nccc(N(C)c3ccc4c(c3)nc(NC(=O)Cc3ccc(Cl)c(Cl)c3)n4C)n2)cc1S(N)(=O)=O | 60% (active) | 71% (active) | 0 | 94% (active) |  | inactive | inactive | inactive
CN1CCN(Cc2cccc(-c3ccc4c(Nc5cc(O)c(Cl)cc5F)ccnc4c3)c2)CC1 | 100% (active) | -1% | 4 | 102% (active) |  | inactive | inactive | inactive
CS(=O)(=O)Nc1cccc(-c2cnc3[nH]cc(-c4ccc(CN)cc4)c3c2)c1 | 95% (active) | 27% | 2 | 98% (active) |  | inactive | inactive | inactive
O=C(NCCN1CCCC1)c1cccc(Nc2nccc(Nc3ccc(Oc4ccccc4)cc3)n2)c1 | 18% | 33% | -3 | 100% (active) |  | inactive | inactive | inactive
c1ccc(Oc2ccc(Nc3ccnc(Nc4ccc5cn[nH]c5c4)n3)cc2)cc1 | 33% | 6% | -7 | 94% (active) |  | inactive | inactive | inactive
CN1CCN(Cc2cccc(Nc3nccc(Nc4ccc(Oc5ccccc5)cc4)n3)c2)CC1 | 80% (active) | 30% | 2 | 97% (active) |  | inactive | inactive | inactive
NCC1(c2nc(-c3ccc(Cl)c(O)c3)c(-c3ccncc3)[nH]2)CCCCC1 | 98% (active) | 48% | -2 | 98% (active) |  | inactive | inactive | inactive
CN(C)CCOc1ccc(-c2cc(-c3ccnc(N)n3)c(-c3ccc(Cl)c(O)c3)o2)cc1 | 91% (active) | 14% | 5 | 101% (active) |  | inactive | inactive | inactive
O=C(NCCCN1CCCCC1)c1ccc(Nc2nccc(Nc3ccc(Oc4ccccc4)cc3)n2)cc1 | 61% (active) | 30% | -3 | 100% (active) |  | inactive | inactive | inactive
CC(C)(CNCc1ccccc1)c1nc(-c2ccc(Cl)c(O)c2)c(-c2ccncc2)[nH]1 | 99% (active) | 77% (active) | -2 | 101% (active) |  | inactive | inactive | inactive
COc1ccc(-c2cnc3ccc(NC4CCC(O)CC4)nn23)cn1 (stereo unspecified) | 73% (active) | 54% (active) | 4 | 98% (active) |  | inactive | inactive | inactive

Source: PubChem BioAssay
